Out of some 320,000 compounds screened, about 22,000 (6.9%) were called active. Roughly 27% stayed inconclusive and do not appear here. The call rests on the fitted dose curve; in most records, active means well fitted inhibition curve with a large enough effect; inconclusive means small, poorly fitted or top-dose-only effect, or another doubt; inactive means no such curve, though single readings can be large or run the other way. For the sample, actives were picked, then their nearest neighbours and some compounds at random.
Test: Primary qHTS for delayed death inhibitors of the malarial parasite plastid, 96 hour incubation
Details: P. falciparum luciferase reporter growth; series mostly up to 28.7 µM; activity change, negative = inhibition: at the top concentration
From the text: The goal of this screen is to discover new antimalarial compounds that act by inhibiting the development of the apicoplast in the malarial parasite Plasmodium falciparum. The biochemical processes that make this organelle essential for erythrocytic stage parasites are not well understood. However, antibiotics such as azithromycin and tetracycline, which target the apicoplast translational machinery, have a potent antimalarial effect.
We have developed a cell-based assay that measures parasite growth based on the expression of an integrated copy of a firefly luciferase reporter. To detect small molecules that cause this "delayed death" phenotype, erythrocytes infected with the luciferase-expressing parasites were incubated with compounds for either one or two generations, corresponding to 48 and 96 hours, respectively. Compounds that inhibit parasite growth in the second generation, but not the first, should be enriched in antimalarials that target the apicoplast. Growth inhibition is detected by a decrease in luciferase activity.
Assay Provider: David Fidock and Eric Ekland, Columbia University
Keywords: NIH Roadmap, MLPCN, MLI, MLSMR, qHTS, NCGC, qHTS, malaria, luciferase, viability
Four microliters of infected erythrocytes (2% hematocrit, 0.05% parasitemia final concentration) in culture medium were dispensed and the plates incubated for 96 hours at 37 C in 5% CO2. Two microliters of luciferase detection reagent was added and luminescence was detected by a ViewLux (PerkinElmer) reader.
On the % scale 0 is the no-effect control and ±100 the full control effect; potency means the concentration at half of the fitted maximal effect.

Row | SMILES | activity change, negative = inhibition | Potency
1 | O=C(OCC(=O)c1cccs1)c1ccc([N+](=O)[O-])o1 | 17.2% (inactive) | 
2 | Cc1ccc(S(=O)(=O)N2CCN(C(=O)c3cccs3)CC2)cc1 | 22.6% (inactive) | 
3 | O=C(Nc1ccccc1C(=O)Nc1ccncc1)c1ccc([N+](=O)[O-])cc1 | 32.1% (inactive) | 
4 | COc1cc(NC(=O)CSC(=S)N2CCCC2)c(OC)cc1Cl | -1.62% (inactive) | 
5 | COc1ccc(CNc2cc(C)cc(C)c2)cc1OC | 333% (inactive) | 
6 | CCCCNC(=O)CCn1c(=S)[nH]c2cc3c(cc2c1=O)OCO3 | 139% (inactive) | 
7 | COc1ccc(NC(=O)COc2ccc(C(=O)c3ccc(F)cc3)cc2)cc1S(N)(=O)=O | -26.2% (inactive) | 
8 | CCSc1nc(-c2ccc(OC)cc2)cc(-c2ccc(OC)cc2)c1C#N |  | 4.65 µM (active)
9 | CSCCC(NC(=O)c1ccc(Cl)cc1Cl)C(=O)NNC(=O)c1csc(N2CCOCC2)n1 (stereo unspecified) | 50.2% (inactive) | 
10 | CC(C(=O)N1CCN(c2ccccc2F)CC1)c1ccc([N+](=O)[O-])cc1 (stereo unspecified) |  | 9.28 µM (active)
11 | O=C(CNC(=O)c1cccnc1)N/N=C/c1cccnc1 | 32.2% (inactive) | 
12 | CC(OC(=O)c1ccccc1NCCO)C(=O)Nc1ccnn1C(C)C (stereo unspecified) | 9.28% (inactive) | 
13 | Cc1ccc(Sc2cc(C(=O)c3ccccc3C(=O)O)ccc2[N+](=O)[O-])cc1 | -11.7% (inactive) | 
14 | O=C(NCc1ccccn1)c1c(O)c2c([nH]c1=O)CCCC2 |  | 7.38 µM (active)
15 | COc1ccc(S(=O)(=O)N2CCN(C(C)C(=O)Nc3ccc(C(C)C)cc3)CC2)cc1 (stereo unspecified) | -96.3% (inactive) | 
16 | CCOC(=O)N1CCN(c2c(NCCN3CCN(c4ccccc4F)CC3)c(=O)c2=O)CC1 | -26% (inactive) | 
17 | CC1CCN(C2=NC(=O)/C(=C/c3cn[nH]c3-c3ccccc3)S2)CC1 |  | 13.1 µM (active)
18 | C=CCN(C(=O)Nc1ccc2oc(C)nc2c1)c1ccccc1 | 35.4% (inactive) | 
19 | Cc1c(CC(=O)NCC(=O)NCC(=O)O)c(=O)oc2cc3oc4c(c3cc12)CCCC4 | 45.5% (inactive) | 
20 | COc1ccccc1C(=O)NC(=S)NC12CC3CC(CC(C3)C1)C2 | 53.4% (inactive) | 
21 | COc1cccc(N(C(=O)c2snc(C(N)=O)c2N)C(C(=O)NCC2CCCO2)c2c[nH]c3ccccc23)c1 (stereo unspecified) | -7.17% (inactive) | 
22 | O=C(NCC(=O)N1CCCC(C(F)(F)F)C1)c1ccccc1F (stereo unspecified) | 76.3% (inactive) | 
23 | C/C(=N\Nc1nncc2ccccc12)c1ccc(Cl)c([N+](=O)[O-])c1 | 64.3% (inactive) | 
24 | CCCNS(=O)(=O)c1ccc2c(c1)CCCN2C(C)=O | 94.1% (inactive) | 
25 | CCOC(=O)c1cn(CC)c2cc(F)c(F)cc2c1=O | 0.303% (inactive) | 
26 | CC1(C)CC(=O)CC2(C1)NCC(c1ccccc1Cl)c1c2[nH]c2ccccc12 (stereo unspecified) |  | 9.28 µM (active)

Row | SMILES | activity change, negative = inhibition | Potency
27 | CC(C)(O)c1ccccc1CC[C@H](SCC1(CC(=O)O)CC1)c1cccc(/C=C/c2ccc3ccc(Cl)cc3n2)c1 | -16.4% (inactive) | 
28 | CC(=O)c1nc2ccccc2n1Cc1ccccc1 | 10.7% (inactive) | 
29 | Cn1c(SCC(=O)Nc2ccc(Cl)cc2)nc(O)cc1=O | 21.4% (inactive) | 
30 | CC(=O)NC1CCN(CC(=O)Nc2nccs2)CC1 | -1.24% (inactive) | 
31 | Cc1ccc(S(=O)(=O)NC(=O)Nc2nc(-c3ccc(F)c(F)c3)cs2)cc1 | 34.1% (inactive) | 
32 | Cc1[nH]n(C(N)=S)c(=O)c1N=Nc1ccc(Cl)cc1Cl | 51.3% (inactive) | 
33 | Cc1cccc(-c2c(NC(=O)c3ccco3)oc3ccc(Cl)cc3c2=O)c1 | 2.39% (inactive) | 
34 | O=S(=O)(NCc1cccnc1)c1ccc(Cl)nc1 | 69.2% (inactive) | 
35 | CCOC(=O)c1cccc(NC(=O)C2CCN(c3ncnc4c3nc3n4CCCCC3)CC2)c1 |  | 10.4 µM (active)
36 | CCOC(=O)c1cnc(-n2nc(C)cc2C)nc1-n1nc(C)cc1C | 26% (inactive) | 
37 | O=C(NCc1ccc(F)cc1)C1CCN(C(=O)Nc2ccc(F)cc2)CC1 | -3.5% (inactive) | 
38 | COCCCN1C(=O)C(=O)/C(=C(/O)c2ccc(S(=O)(=O)N3CCOCC3)cc2)C1c1ccc(F)cc1 (stereo unspecified) | 2.37% (inactive) | 
39 | CCOc1ccc(N/C=C/C(=O)c2ccccc2)cc1 | 84.5% (inactive) | 
40 | COc1cccc(N2C(=O)CC(N3CCN(S(=O)(=O)c4ccccc4)CC3)C2=O)c1 (stereo unspecified) | -19.2% (inactive) | 
41 | CCc1ccc(-c2nn(-c3ccccc3C)cc2C(=O)N2CCN(C3CCS(=O)(=O)C3)CC2)cc1 (stereo unspecified) | -29% (inactive) | 
42 | OC(COc1ccc(F)cc1Cl)CN1CCc2ccccc2C1 (stereo unspecified) | 5.53% (inactive) | 
43 | CCCOc1ccc(CNC(=O)C2CCN(c3nn4c(=O)cc(C)nc4s3)CC2)cc1 |  | 11.7 µM (active)
44 | CCOc1cc(C2C(C(=O)OC(C)C)=C(C)NC3=C2C(=O)CCC3)cc([N+](=O)[O-])c1O (stereo unspecified) | 16.6% (inactive) | 
45 | CC1CCCCC1NC(=O)COC(=O)Cc1ccc(Cl)cc1 (stereo unspecified) | 7.06% (inactive) | 
46 | CCCOc1ccc2c3c(c(=O)oc2c1OCCC)CCC3 |  | 6.57 µM (active)
47 | CCCn1cc(S(=O)(=O)c2ccc(C)cc2)c(=O)c2cc(OCC)ccc21 | 32.7% (inactive) | 
48 | C/C=N/N(c1ccccc1)c1ccccc1 | 51.4% (inactive) | 
49 | Cc1ccccc1CSCCNC(=O)c1ccc(N(C)S(=O)(=O)c2ccccc2)cc1 | 5.36% (inactive) | 
50 | CC1(C)CC(N2CCN(C(c3ccccc3)c3ccccc3)CC2)=CC(=[N+]2CCCCC2)C1 |  | 0.415 µM (active)
51 | Cn1c(=O)c2c(-c3cccc(Br)c3)c(C#N)c(N)nc2n(C)c1=O | 23.3% (inactive) | 

From PubChem BioAssay AID504834 (National Center for Advancing Translational Sciences (NCATS), 2011)
